# Results taken from paper PMC7862700, “An all-to-all approach to the identification of sequence-specific readers for epigenetic DNA modifications on cytosine”.
# How the values were obtained:
# Experiment in all cases: DAPPL (digital affinity profiling via proximity ligation, sequencing); 10 mM Tris-HCl pH 7.5, 50 mM NaCl, 1 mM DTT, 4% glycerol, room temperature, 30 min; GST-TFs on glutathione beads, 16-mer random dsDNA library, 0.1% formaldehyde crosslink after washing; high values mean tight binding
# FEV = target: T1, FEV (Homo sapiens, UniProt Q99581 1-238); settings: protein: recombinant; tags: N-terminal GST; dsDNA, one strand shown
# T1 sequence: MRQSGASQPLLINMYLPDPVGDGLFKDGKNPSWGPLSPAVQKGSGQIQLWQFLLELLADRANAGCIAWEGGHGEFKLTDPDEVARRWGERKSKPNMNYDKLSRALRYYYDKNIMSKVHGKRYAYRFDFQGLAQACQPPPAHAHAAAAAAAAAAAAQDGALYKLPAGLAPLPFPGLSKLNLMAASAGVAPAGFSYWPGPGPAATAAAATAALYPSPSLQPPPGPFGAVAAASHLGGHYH
# Outline: (§1)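 Human transcription factors fused to GST were expressed in yeast, captured on glutathione beads, given DNA barcodes and pooled with a GST-only negative control. Pools were incubated with 200 nmole of a 16-mer random double-stranded DNA library in Tris/NaCl/DTT/glycerol buffer at room temperature for 30 min. They were then washed, crosslinked with 0.1% formaldehyde, proximity-ligated (BsaI/T4 ligase, 1 h, 37 °C), PCR-amplified and sequenced on an Illumina NextSeq500. Binding signal is each 6-mer's read frequency for a factor divided by its frequency for the GST control.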
# ETV5 = ETV5 (Homo sapiens, UniProt P41161 1-510); settings: protein: recombinant; tags: N-terminal GST; dsDNA, one strand shown
# Outline: as §1
# HSF1 = HSF1 (Homo sapiens, UniProt Q00613 1-529); settings: protein: recombinant; tags: N-terminal GST; chain copies: 3; dsDNA, one strand shown
# Outline: as §1
# SPIC = target: T2, SPIC (Homo sapiens, UniProt Q8N5J4 1-248); settings: protein: recombinant; tags: N-terminal GST; dsDNA, one strand shown
# T2 sequence: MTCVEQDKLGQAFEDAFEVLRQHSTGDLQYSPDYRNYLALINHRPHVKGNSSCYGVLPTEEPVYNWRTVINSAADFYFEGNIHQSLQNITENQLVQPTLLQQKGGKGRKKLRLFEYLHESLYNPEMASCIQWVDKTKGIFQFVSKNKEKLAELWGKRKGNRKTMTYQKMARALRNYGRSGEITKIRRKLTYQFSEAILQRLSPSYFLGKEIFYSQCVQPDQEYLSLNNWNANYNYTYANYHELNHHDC
# Outline: as §1
# ELF4 = ELF4 (Homo sapiens, UniProt Q99607 1-663); settings: protein: recombinant; tags: N-terminal GST; dsDNA, one strand shown
# Outline: as §1
# ELK4 = target: T3, ELK4 (Homo sapiens, UniProt P28324-2 1-405); settings: protein: recombinant; tags: N-terminal GST; dsDNA, one strand shown
# T3 sequence: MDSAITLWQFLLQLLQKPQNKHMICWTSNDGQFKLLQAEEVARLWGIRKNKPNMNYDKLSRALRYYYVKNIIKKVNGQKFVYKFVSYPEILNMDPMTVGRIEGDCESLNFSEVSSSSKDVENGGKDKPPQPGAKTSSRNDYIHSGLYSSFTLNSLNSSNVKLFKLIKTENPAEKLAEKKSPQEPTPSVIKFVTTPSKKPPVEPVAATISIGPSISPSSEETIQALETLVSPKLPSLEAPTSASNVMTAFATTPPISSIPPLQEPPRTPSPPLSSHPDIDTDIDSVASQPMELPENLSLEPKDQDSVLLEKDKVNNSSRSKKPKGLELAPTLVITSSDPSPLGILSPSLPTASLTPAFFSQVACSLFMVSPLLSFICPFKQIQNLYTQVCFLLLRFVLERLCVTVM
# Outline: as §1
# ETV2 = target: T4, ETV2 (Homo sapiens, UniProt O00321 1-342); settings: protein: recombinant; tags: N-terminal GST; dsDNA, one strand shown
# T4 sequence: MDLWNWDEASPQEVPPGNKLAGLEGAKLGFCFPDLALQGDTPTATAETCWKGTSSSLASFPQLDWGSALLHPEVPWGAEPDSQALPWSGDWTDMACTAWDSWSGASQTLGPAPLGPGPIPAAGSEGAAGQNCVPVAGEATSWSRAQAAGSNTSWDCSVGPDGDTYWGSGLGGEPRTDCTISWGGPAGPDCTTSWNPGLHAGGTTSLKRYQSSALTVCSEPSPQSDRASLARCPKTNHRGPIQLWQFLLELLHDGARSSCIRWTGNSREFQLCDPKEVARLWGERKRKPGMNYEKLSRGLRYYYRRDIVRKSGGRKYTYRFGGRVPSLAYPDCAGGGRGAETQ
# Outline: as §1
# ELF3 = target: T5, ELF3 (Homo sapiens, UniProt P78545 1-371); settings: protein: recombinant; tags: N-terminal GST; dsDNA, one strand shown
# T5 sequence: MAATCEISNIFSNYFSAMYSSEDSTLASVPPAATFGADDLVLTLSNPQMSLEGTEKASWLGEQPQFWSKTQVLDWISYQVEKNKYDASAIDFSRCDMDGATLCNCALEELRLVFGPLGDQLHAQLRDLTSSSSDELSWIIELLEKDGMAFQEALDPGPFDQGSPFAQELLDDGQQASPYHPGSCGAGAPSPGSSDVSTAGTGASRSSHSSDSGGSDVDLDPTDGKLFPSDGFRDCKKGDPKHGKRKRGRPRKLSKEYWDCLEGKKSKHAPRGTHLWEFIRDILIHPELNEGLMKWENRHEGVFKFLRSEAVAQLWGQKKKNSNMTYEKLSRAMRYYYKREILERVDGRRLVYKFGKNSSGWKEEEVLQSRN
# Outline: as §1
# CRX = CRX (Homo sapiens, UniProt O43186 1-299); settings: protein: recombinant; tags: N-terminal GST; dsDNA, one strand shown
# Outline: as §1
# ETV1 = ETV1 (Homo sapiens, UniProt P50549 1-477); settings: protein: recombinant; tags: N-terminal GST; dsDNA, one strand shown
# Outline: as §1
# ERF = target: T6, ERF (Homo sapiens, UniProt P50548 1-548); settings: protein: recombinant; tags: N-terminal GST; dsDNA, one strand shown
# T6 sequence: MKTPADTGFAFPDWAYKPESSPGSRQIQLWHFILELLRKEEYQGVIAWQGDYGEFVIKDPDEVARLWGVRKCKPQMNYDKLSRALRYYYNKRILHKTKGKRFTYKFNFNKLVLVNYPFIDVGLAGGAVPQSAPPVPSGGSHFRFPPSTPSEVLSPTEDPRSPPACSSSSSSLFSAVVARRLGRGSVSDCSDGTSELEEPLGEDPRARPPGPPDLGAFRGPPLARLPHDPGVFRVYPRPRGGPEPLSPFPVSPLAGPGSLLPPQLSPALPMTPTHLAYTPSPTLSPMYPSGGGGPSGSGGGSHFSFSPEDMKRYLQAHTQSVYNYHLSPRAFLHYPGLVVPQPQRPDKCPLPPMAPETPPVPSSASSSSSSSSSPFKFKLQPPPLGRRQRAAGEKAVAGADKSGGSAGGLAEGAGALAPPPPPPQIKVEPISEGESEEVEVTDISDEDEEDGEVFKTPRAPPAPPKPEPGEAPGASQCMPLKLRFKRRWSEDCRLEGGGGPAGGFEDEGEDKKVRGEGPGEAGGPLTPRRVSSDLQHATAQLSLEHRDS
# Outline: as §1
# ETV3L = target: T7, ETV3L (Homo sapiens, UniProt Q6ZN32 1-361); settings: protein: recombinant; tags: N-terminal GST; dsDNA, one strand shown
# T7 sequence: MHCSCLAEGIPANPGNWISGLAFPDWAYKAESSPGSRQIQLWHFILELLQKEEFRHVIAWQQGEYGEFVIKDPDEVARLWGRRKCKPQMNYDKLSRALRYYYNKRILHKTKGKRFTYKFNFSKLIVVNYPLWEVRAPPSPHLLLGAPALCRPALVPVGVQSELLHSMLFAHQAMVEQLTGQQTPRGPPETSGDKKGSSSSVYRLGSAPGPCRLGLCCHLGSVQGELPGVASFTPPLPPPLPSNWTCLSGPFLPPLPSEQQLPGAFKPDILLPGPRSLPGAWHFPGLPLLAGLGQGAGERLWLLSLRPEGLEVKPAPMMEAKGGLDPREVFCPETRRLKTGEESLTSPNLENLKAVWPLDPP
# Outline: as §1
# ETS2 = target: T8, ETS2 (Homo sapiens, UniProt P15036 1-469); settings: protein: recombinant; tags: N-terminal GST; dsDNA, one strand shown
# T8 sequence: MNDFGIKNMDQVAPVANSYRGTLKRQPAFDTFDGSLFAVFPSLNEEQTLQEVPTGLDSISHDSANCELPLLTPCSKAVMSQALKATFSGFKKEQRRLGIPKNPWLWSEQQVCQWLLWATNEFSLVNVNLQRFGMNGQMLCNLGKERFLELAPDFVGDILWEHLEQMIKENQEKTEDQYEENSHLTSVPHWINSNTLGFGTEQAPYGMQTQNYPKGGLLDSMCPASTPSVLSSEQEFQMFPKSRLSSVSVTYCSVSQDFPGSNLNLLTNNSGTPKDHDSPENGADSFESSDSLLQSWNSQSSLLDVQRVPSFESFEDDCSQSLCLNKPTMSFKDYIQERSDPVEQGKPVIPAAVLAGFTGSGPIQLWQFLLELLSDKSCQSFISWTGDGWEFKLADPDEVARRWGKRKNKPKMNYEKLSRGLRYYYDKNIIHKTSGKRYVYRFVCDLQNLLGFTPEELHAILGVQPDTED
# Outline: as §1
# SPDEF = target: T9, SPDEF (Homo sapiens, UniProt O95238 1-335); settings: protein: recombinant; tags: N-terminal GST; dsDNA, one strand shown
# T9 sequence: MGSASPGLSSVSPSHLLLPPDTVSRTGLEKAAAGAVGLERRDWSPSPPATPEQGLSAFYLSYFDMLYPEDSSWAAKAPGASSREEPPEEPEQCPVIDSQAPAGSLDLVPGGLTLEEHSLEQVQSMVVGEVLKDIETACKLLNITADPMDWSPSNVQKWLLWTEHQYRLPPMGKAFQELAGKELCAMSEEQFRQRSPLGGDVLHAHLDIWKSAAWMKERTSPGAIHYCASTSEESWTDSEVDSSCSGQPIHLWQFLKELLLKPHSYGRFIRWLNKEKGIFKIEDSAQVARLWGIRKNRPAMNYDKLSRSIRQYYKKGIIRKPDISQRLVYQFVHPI
# Outline: as §1
# ETV7 = target: T10, ETV7 (Homo sapiens, UniProt Q9Y603 1-341); settings: protein: recombinant; tags: N-terminal GST; dsDNA, one strand shown
# T10 sequence: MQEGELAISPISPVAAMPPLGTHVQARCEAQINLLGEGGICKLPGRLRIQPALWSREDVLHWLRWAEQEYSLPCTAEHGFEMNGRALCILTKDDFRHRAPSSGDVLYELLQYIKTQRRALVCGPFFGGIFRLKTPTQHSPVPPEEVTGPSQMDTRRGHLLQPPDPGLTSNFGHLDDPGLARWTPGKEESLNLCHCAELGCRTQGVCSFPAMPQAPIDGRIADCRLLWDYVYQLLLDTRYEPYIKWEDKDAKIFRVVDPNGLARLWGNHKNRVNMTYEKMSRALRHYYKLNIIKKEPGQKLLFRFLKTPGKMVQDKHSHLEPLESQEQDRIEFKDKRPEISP
# Outline: as §1
# ELF5 = target: T11, ELF5 (Homo sapiens, UniProt Q9UKW6-2 1-255); settings: protein: recombinant; tags: N-terminal GST; dsDNA, one strand shown
# T11 sequence: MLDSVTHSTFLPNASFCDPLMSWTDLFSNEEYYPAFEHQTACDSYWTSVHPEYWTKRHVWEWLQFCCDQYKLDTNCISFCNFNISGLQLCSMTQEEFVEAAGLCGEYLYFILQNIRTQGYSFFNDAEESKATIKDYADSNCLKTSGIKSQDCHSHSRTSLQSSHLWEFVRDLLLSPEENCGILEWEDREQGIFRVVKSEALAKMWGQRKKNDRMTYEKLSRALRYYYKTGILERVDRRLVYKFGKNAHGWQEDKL
# Outline: as §1
# ETV3 = target: T12, ETV3 (Homo sapiens, UniProt P41162-2 1-143); settings: protein: recombinant; tags: N-terminal GST; dsDNA, one strand shown
# T12 sequence: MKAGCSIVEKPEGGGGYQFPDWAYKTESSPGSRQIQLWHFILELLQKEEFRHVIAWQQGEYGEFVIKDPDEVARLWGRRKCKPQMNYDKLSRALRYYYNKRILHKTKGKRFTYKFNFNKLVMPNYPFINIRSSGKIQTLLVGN
# Outline: as §1
# ETV6 = ETV6 (Homo sapiens, UniProt P41212 1-452); settings: protein: recombinant; tags: N-terminal GST; dsDNA, one strand shown
# Outline: as §1
# Sequence of CRX (O43186 whole entry): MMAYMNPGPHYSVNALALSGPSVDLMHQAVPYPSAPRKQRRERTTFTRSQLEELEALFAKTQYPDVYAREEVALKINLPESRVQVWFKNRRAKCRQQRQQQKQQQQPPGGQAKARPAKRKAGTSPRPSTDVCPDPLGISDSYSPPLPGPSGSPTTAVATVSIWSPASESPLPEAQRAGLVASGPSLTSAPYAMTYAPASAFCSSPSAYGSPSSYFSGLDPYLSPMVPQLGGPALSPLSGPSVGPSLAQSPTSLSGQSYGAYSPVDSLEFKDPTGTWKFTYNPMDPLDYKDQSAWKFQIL
# Sequence of HSF1 (Q00613 whole entry): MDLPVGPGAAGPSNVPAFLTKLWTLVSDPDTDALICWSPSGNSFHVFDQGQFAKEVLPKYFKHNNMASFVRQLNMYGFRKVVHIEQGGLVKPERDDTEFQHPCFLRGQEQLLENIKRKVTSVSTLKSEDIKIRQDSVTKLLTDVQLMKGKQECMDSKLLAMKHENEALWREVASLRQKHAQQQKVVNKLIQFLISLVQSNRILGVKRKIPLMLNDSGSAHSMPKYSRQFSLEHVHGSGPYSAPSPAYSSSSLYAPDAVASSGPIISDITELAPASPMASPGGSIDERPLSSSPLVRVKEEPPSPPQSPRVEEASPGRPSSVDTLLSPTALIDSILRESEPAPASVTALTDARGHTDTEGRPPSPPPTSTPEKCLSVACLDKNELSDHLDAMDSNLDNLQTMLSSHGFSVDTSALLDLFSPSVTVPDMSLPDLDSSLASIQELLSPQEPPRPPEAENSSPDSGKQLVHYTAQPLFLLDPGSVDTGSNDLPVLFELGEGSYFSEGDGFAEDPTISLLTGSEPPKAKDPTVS
# Sequence of ETV5 (P41161 whole entry): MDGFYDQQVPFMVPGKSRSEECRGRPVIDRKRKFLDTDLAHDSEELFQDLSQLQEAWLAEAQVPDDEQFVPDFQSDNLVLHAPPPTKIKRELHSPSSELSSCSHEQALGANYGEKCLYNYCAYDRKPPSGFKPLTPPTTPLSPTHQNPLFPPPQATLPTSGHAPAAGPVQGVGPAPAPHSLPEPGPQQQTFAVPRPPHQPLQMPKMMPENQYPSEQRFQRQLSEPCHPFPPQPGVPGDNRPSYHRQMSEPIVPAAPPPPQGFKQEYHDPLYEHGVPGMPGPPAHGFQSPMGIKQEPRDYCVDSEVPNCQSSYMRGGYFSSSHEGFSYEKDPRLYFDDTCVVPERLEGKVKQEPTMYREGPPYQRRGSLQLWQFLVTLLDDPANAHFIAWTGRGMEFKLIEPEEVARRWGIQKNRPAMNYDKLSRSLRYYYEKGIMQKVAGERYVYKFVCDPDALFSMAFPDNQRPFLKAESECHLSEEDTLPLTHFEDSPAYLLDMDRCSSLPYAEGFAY
# Sequence of ETV1 (P50549 whole entry): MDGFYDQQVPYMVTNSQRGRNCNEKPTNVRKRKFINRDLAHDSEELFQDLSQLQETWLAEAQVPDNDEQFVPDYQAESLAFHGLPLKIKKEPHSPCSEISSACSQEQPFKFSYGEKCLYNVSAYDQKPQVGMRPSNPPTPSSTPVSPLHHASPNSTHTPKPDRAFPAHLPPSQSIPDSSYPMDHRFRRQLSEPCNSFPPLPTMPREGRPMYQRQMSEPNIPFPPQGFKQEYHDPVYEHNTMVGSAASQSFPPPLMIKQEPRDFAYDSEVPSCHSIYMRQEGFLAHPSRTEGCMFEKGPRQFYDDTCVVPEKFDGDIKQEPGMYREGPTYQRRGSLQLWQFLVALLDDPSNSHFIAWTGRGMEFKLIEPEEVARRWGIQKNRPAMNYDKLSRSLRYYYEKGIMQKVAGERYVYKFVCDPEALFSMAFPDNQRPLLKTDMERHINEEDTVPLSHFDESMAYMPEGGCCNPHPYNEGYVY
# Sequence of ETV6 (P41212 whole entry): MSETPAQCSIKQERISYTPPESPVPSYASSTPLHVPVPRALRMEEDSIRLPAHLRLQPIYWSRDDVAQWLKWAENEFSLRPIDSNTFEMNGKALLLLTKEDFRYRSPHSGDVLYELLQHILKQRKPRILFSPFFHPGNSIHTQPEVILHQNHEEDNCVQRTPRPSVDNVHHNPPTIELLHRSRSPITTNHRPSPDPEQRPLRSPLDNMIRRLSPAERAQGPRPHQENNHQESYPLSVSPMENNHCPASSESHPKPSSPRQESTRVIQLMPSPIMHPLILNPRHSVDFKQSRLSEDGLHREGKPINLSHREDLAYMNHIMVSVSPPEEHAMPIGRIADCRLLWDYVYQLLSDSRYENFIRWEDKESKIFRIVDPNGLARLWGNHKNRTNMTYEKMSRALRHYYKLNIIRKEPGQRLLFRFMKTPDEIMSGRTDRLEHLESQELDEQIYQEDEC
# Sequence of ELF4 (Q99607 whole entry): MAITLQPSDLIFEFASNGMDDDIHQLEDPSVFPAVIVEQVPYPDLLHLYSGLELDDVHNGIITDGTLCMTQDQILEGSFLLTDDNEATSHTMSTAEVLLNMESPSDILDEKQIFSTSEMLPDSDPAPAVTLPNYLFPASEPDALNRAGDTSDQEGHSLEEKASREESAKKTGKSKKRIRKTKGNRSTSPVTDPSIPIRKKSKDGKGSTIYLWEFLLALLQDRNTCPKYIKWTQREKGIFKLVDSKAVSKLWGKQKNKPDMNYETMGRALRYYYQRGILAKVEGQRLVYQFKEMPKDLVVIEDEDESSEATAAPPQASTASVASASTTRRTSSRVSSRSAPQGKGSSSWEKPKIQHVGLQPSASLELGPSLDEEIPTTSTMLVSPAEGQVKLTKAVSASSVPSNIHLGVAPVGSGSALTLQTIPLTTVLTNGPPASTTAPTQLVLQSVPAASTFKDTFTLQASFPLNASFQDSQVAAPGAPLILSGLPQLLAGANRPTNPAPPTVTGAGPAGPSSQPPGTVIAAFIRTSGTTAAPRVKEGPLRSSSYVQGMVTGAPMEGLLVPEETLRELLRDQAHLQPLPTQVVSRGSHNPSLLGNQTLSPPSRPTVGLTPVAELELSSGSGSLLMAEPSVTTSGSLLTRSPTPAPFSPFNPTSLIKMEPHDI
sequence,measurement,setting,value
CCCATT,binding signal,FEV,"1.28 fold enrichment (6-mer frequency, TF over GST control)"
same,binding signal,ETV5,"1.38 fold enrichment (6-mer frequency, TF over GST control)"
same,binding signal,HSF1,"1.15 fold enrichment (6-mer frequency, TF over GST control)"
same,binding signal,SPIC,"1.43 fold enrichment (6-mer frequency, TF over GST control)"
same,binding signal,ELF4,"1.23 fold enrichment (6-mer frequency, TF over GST control)"
same,binding signal,ELK4,"1.26 fold enrichment (6-mer frequency, TF over GST control)"
same,binding signal,ETV2,"1.56 fold enrichment (6-mer frequency, TF over GST control)"
same,binding signal,ELF3,"1.22 fold enrichment (6-mer frequency, TF over GST control)"
same,binding signal,CRX,"1.19 fold enrichment (6-mer frequency, TF over GST control)"
same,binding signal,ETV1,"1.25 fold enrichment (6-mer frequency, TF over GST control)"
same,binding signal,ERF,"1.32 fold enrichment (6-mer frequency, TF over GST control)"
same,binding signal,ETV3L,"1.3 fold enrichment (6-mer frequency, TF over GST control)"
same,binding signal,ETS2,"1.43 fold enrichment (6-mer frequency, TF over GST control)"
same,binding signal,SPDEF,"1.19 fold enrichment (6-mer frequency, TF over GST control)"
same,binding signal,ETV7,"1.38 fold enrichment (6-mer frequency, TF over GST control)"
same,binding signal,ELF5,"1.4 fold enrichment (6-mer frequency, TF over GST control)"
same,binding signal,ETV3,"1.24 fold enrichment (6-mer frequency, TF over GST control)"
same,binding signal,ETV6,"1.29 fold enrichment (6-mer frequency, TF over GST control)"
